# Test results reported in the supplement of paper PMC6555819.
# Assays:
# Assay in all cases: PBM binding z-score (relative to random genomic background probes); higher = stronger binding; sequences stand for … in GC…GCGATTGACAGCGTAGAATGAAGG
# [1] = test system: RARb homodimer (NR concentration 270 nM)
# In short: (§1)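 Binding buffer was PBS pH 7.4 with 2% milk, 0.02% Triton X-100, 1 mM DTT, 0.2 mg/mL BSA and 0.4 mg/ml salmon testes DNA. In it, ligand-free nuclear receptor dimers were incubated 1 h on custom Agilent 4×180K protein-binding microarrays carrying double-stranded probes. Antibodies against each partner (one per run) detected binding, and z-scores were calculated against random background probes after regression normalization of scanned fluorescence.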
# [2] = test system: RARg:RXRa (NR concentration 270 nM, RXRa partner concentration 90 nM)
# In short: as §1
# [3] = test system: RARg homodimer (NR concentration 270 nM)
# In short: as §1
# [4] = test system: RXRa DBDmut IVT, anti-RXR (DBD mutation: RXRa K156A/R161A, NR concentration 90 nM)
# In short: as §1
# [5] = test system: RXRa homodimer (NR concentration 180 nM)
# In short: as §1
# [6] = test system: THRa:RXRa (NR concentration 90 nM, RXRa partner concentration 90 nM)
# In short: as §1
# [7] = test system: THRa homodimer (NR concentration 90 nM)
# In short: as §1
# [8] = test system: VDR:RXRa (NR concentration 270 nM, RXRa partner concentration 90 nM)
# In short: as §1
# [9] = test system: VDR homodimer (NR concentration 270 nM)
# In short: as §1
Sequence,PBM binding z-score [1],PBM binding z-score [2],PBM binding z-score [3],PBM binding z-score [4],PBM binding z-score [5],PBM binding z-score [6],PBM binding z-score [7],PBM binding z-score [8],PBM binding z-score [9]
TCGAGTAGGTTACCAATGGGGCACTCAGCTTTCT,0.601,1.21,0.434,0.0606,0.428,0.0127,-0.648,0.142,-0.704
CCTTACGGGTCACTAACAGGTTATAGCATTTGGA,3.17,5.31,4.12,2.03,4.25,2.98,0.367,3.28,1.29
CGTCCAAGGTCATAGGAGGTCAGTAAAGACAGAT,5.26,6.85,7.38,4.16,6.73,5.25,3.1,6.61,4.5
CGAACTAGGCCAGAACAGGACAGTGAAGGATGAT,0.156,0.158,0.409,0.019,0.291,0.634,-0.576,-0.283,-0.245
GCTTACGGGTCAAAGGTTATAGGATGAATAGAAT,3.6,6.89,4.67,2.7,9.57,3.78,0.0155,5.56,1.65
TCATATAGGTAATACGGGTGAAAGTCGGCATCTA,0.258,0.35,0.383,1.33,0.921,0.697,0.103,1.25,0.0658
AGTCAAAGTTCATGTAGGTAACGTAAGATATGCT,3.73,5.31,5.84,4.74,4.45,2.65,-0.0581,4.84,4.64
TCTAGCAGGCCAGCGGGTCACTCAAGAGGTACGG,2.01,2.14,1.56,0.000361,1.77,1.42,-0.34,0.435,-0.133
TCTACAGGGTCAAAGGCCAGAGTACGAATGTCGA,3.2,5.47,5,3.16,6.72,3.48,0.454,4.56,2.55
TTACCAAGGTGAAGGTCGCTGATCCCTCTGTAGA,2.03,1.72,1.7,-0.269,1.85,2.41,0.612,0.493,-0.248
ATCGAAAGGTCGTGAGCTGAGTATACAGAAAGGC,2.17,4.41,3.74,0.921,5.11,2.31,-0.456,2.95,0.299
CCTTACGGGTCACGAGGTTATAGAACGACGAGCG,4.13,6.4,5.59,1.18,7.41,3.8,1.14,5.31,2.22
AGAATGAGGTTACCCAAGATCAGGGAAACGCTTG,0.82,1.93,1.6,1.06,2.36,3.28,0.843,1.55,0.242
ATGGAAAGGTCGAGGTGAGTATAGAGAAAGGGAA,3.16,4.21,4.21,0.469,4.53,3.15,1.47,2.81,0.902
TCGAGTAGGTTAGTCGGAGCATTCAGCCAACATA,-0.533,-0.461,-0.343,-0.252,-0.401,-0.658,-0.781,-0.307,-0.514
CAGCCTAGGTCAAGGCCAGTATAGGAGGAACGTT,3.01,4.16,4.9,0.701,2.75,2.75,0.86,1.3,0.353
CGAACTAGGTCAAGGACAGTCAATCTCCGCACGC,3.32,3.79,4.63,1.46,2.57,3.19,1.96,1.61,0.563
TCTCGGAGGACACGAAGGTCTGAGCTTTCCAGAG,0.657,0.331,1.01,0.323,-0.0356,1.12,0.262,-0.323,-0.384
GCTAGTTGGTCCGTAAAAGGTCACACACCGGTCG,5,5.04,4.7,0.491,5.6,3.5,1.82,3.97,1.94
CGTCCAAGGTCAAGGTTAGTGAAAGAGACTCGAA,4.33,5.94,6.75,3.28,5.75,3.98,2.66,3.93,1.85
TCGAGTAGGTTAGTCGGGGCATTCATCCAACATA,0.534,-0.0149,0.214,0.518,0.053,1.19,0.047,2.37,0.435
CGTCCAAGGTCAGAGAGGTCAATGAATGCCGAGT,5.42,7,7.52,3.55,6.58,4.53,2.88,7.79,6.88
AGAATGAGGTTACCAAGGATCAGGGAAACGCTTG,1.02,1.94,1.65,0.704,2.62,2.94,1.1,2.03,0.508
CCTAGCAGGCCAGGCTCACTCAAGCATTTCGCTT,-0.944,-0.644,-0.705,0.0454,-0.649,-0.789,-0.705,-0.772,-0.911
GCTGCTAGGTCAACTGATGGTCGGCTAAAGCTCG,3.67,4.74,5.56,1.82,2.91,3.09,0.97,1.4,0.148
CCTGCTGGGTCAATGGTCAGCTAAAGCAGCTCGC,2.5,3.24,3.33,0.787,2.48,1.26,-0.14,0.85,-0.211

Sequence,PBM binding z-score [1],PBM binding z-score [2],PBM binding z-score [3],PBM binding z-score [4],PBM binding z-score [5],PBM binding z-score [6],PBM binding z-score [7],PBM binding z-score [8],PBM binding z-score [9]
GGAAAGAGGGCAAAGTTGATAGCATCTGTCGACG,1.93,2.84,2.38,1.85,2.81,1.08,0.0442,1.53,1.18
TCTCGGAGGACACGAAAGGTAAGAGCTCGACATC,0.782,0.65,1.6,0.729,0.0654,2,0.0945,0.0922,-0.863
GCTAATTGGTCAGTAAAAGGTCACACACCGGTCG,5.34,5.37,4.52,0.816,5.27,3.88,2.1,4.07,2.14
TCTTGTAGAACAAGCAGGTTAAGAAAGCCTGAGT,0.0404,-0.0958,-0.255,0.567,0.349,0.0268,-0.349,0.279,-0.0601
CCTAGCAGGCCACTCTGGGTCACTCAAGGCTTGA,2.05,1.36,1.45,0.0538,0.851,3.4,0.412,0.79,0.081
TTACCAAGGCGAAAGGTCGTTGATGCACGCCTTG,1.7,2.04,1.11,0.253,2.66,1.44,-0.366,1.65,1.13
TCTTGTAGATCAACAGGAGGTTGAGAAAGATCGA,-0.533,0.156,-0.228,0.313,0.301,-0.174,-0.919,-0.025,-0.475
TCATATAGGTAATTGCTAGGTGAAAGTCCGATCT,0.402,0.393,0.128,1.47,0.589,1.44,0.689,0.884,0.282
CGAACTAGGTCAGAACCGGACAGTGAAGGATGAT,1.76,2.4,3.3,0.258,1.12,1.72,0.00608,0.264,-0.191
CGAACTAGGTCAAGGTCAAAGTCGGTTTGTGCCA,4.96,5.97,6.77,3.12,5.78,4.11,3.7,4.97,4.23
CCTATTAGTTGACCAGAAGGGCAACCGAAGCTCG,1.88,1.45,0.985,0.633,0.786,0.606,0.383,0.596,0.595
AGTCAAAGTTCATCTAGGTAACGTACGATATGCT,3.93,5.49,5.82,4.69,4.69,3.28,0.448,5.15,5.04
CCTTTTAGTTGACCATAAGGGCAACCGAAGCTCG,2.13,1.55,1.08,0.818,0.506,1.8,1.51,1.28,0.92
GCGACTGGGGCATCAGCCGGTTACCATAACTTAA,0.131,0.11,0.063,-0.636,-0.543,-0.0849,-0.579,-0.669,-0.974
CCTAGCAGGCAAGGGTCACTCAAGCATTTCGCTT,3.46,4.12,3.63,0.602,4.6,2.36,-0.309,2.81,0.817
GCTAGAAGGCCATTTGGGTCACTCAATGACGGGC,2.47,1.61,2.24,0.256,1.05,2.42,0.686,1.82,1.05
GGAACGAGGGCAAGTTGATAGGAGAGTTTGATGG,1.61,1.72,2.08,2.4,0.681,1.27,0.249,0.886,2.23
TCTTGTAGATCCGCAGGTTAAGAAAGCTGGCCAA,-0.00283,-0.252,-0.631,0.638,0.152,0.0319,-0.513,0.237,-0.38
TCTTGTTGGTCACGGAGGTCACACACGACGGGTA,4.67,5.21,5.01,1.25,5.34,3.66,3.03,6.07,3.59
AGTCAAGGTTCACTAGGTAACGTAAGATTCAGCT,1.85,2.74,2.72,3.92,2.57,1.8,0.553,3.27,3.78
TCTAGGTGGTCACGGAGGTCACACACGACGGGTA,4.44,5.09,5.12,0.895,4.95,3.62,2.2,6.02,3.08
ACAGACTGGTGATGAAGGTAACTCAGGCTATCAT,-0.356,-0.329,0.0364,-0.417,-0.393,0.478,-0.264,-0.35,-0.921
CCTACTGGGCCATTCAGTGGTCATTGATCATATG,0.199,0.241,0.159,-0.408,-0.279,-0.329,-0.878,-0.487,-0.288
GGAACGAGGGCTAGTTGATAGCAGAGTTTGATGG,-0.317,-0.308,-0.0732,0.278,-0.467,-0.749,-1.03,-0.607,-0.367
TAGCCTAGGTCATTGGGCCCGTATAGTACGCATC,2.73,3.69,4.06,1.8,2.68,3.01,1.43,2.74,0.994
CCTACTCGGCCATTCAGAGGTCATTGATCATATG,4.19,4.17,3.64,2,3.59,3.32,1.99,4.06,4.02
